Assay results published in PubChem BioAssay (EPA / NIEHS).
Active and inactive are the calls of the source. Rule for the calls: active = hit-call score of the fitted dose curve at least 0.9, where 1 is the maximum; inactive = score below 0.9.

experiment: ATG_MRE_CIS: Attagene CIS-FACTORIAL HepG2 Assay for human Metal Responsive Element (MRE) (AID 2282954); details: HepG2 MRE cis-reporter transcription, Attagene multiplex; actives raise or lower the signal
Protocol: ATG_CIS is a cell-based, multiplexed-readout assay that uses HepG2, a human liver cell line, with measurements taken at 24 hours after chemical dosing in a 24-well plate.ATG_MRE_CIS is one of 52 assay component(s) measured or calculated from the ATG_CIS assay. It is designed to make measurements of mRNA induction, a form of inducible reporter, as detected with fluorescence intensity signals by Reverse transcription polymerase chain reaction (RT-PCR) and Capillary electrophoresis technology.Data from the assay component ATG_MRE_CIS was analyzed into 1 assay endpoint. This assay endpoint, ATG_MRE_CIS, was analyzed with bidirectional fitting relative to DMSO as the negative control and baseline of activity. Using a type of inducible reporter, measures of mRNA for gain or loss-of-signal activity can be used to understand the reporter gene at the transcription factor-level as they relate to the gene MTF1. Furthermore, this assay endpoint can be referred to as a primary readout, because this assay has produced multiple assay endpoints where this one serves a reporter gene function. To generalize the intended target to other relatable targets, this assay endpoint is annotated to the dna binding intended target family, where the subfamily is zinc finger.
Human liver HepG2 cells are transiently transfected with multiple reporter transcription units (MRTUs) in 6-well plates using FuGene 6 reagent (Roche; 3 ml FuGene/1 mg DNA). The MRTU constructs are regulated by a cis-regulating element (promoter). […] A major difference between the CIS and TRANS system is that in CIS activities of endogenous TFs are measured, whereas the TRANS assay evaluates changes in activities of exogenous, chimeric NR-Gal4 proteins. […] At the end of 24 hour incubation, total RNA was isolated using TriZol reagent (Invitrogen). The isolated RNA is then reverse-transcribed using oligo(dT) primer and Mo-MLV reverse transcriptase (Invitrogen) with DNAse I (Ambion) treatment for 30 min. The one-tenth of the produced cDNA was amplified by PCR using Taq DNA polymerase (Invitrogen) and two reporter sequence-specific primers. The PCR products were fluorescently labeled by primer extension with 6-arboxyfluorescein (6-FAM) 5'-labeled reporter sequence-specific primer (2 min at 95 C, 20 s at 68 C and 10 min at 72 C) and these products were digested with 5U of HpaI (New England Biolabs) for 2h at 37 C. The fragments were purified using Qiaquick PCR columns (Qiagen), analyzed on an ABI 3130xL genetic analyzer (Applied Biosystems) with peak positions identified by using a set of X-rhodamine (ROX)-labeled MapMarker1000 molecular weight standards (BioVentures). The raw capillary electrophoresis data was processed using Attagraph software (Attagene).

Question: For `CCCCn1cc[n+](C)c1`, which outcome is on record?
Answer: Its outcome is “inactive”.

Question: With `c1cc(N(CC2CO2)CC2CO2)ccc1Cc1ccc(N(CC2CO2)CC2CO2)cc1` (stereo not given) as the compound, how does the AC50 read?
Answer: Its AC50 is 21.3 µM (active).

Question: With `O=C(O)Cc1c[nH]c2ccccc12` as the compound, how does the outcome read?
Answer: The outcome was “inactive”.

Question: Which outcome does the source give for `Cc1cc2nc3c(=O)[nH]c(=O)nc-3n(C[C@H](O)[C@H](O)[C@H](O)CO)c2cc1C` here?
Answer: The outcome was “inactive”.

Question: For `OCCN(CCO)c1cccc(Cl)c1`, which outcome is on record?
Answer: Its outcome is “inactive”.

Question: For `CCCCOC(=O)COc1ccc(Cl)cc1Cl`, which outcome is on record?
Answer: Its outcome is “inactive”.

Question: For `CC[N+](CC)(CC(=O)Nc1c(C)cccc1C)Cc1ccccc1` (tested in a mixture with another compound), which outcome is on record?
Answer: Its outcome is “inactive”.

Question: With `Cc1ccccc1S(N)(=O)=O` as the compound, how does the outcome read?
Answer: Its outcome is “inactive”.

Question: For `Cc1cc(C)c(S(=O)(=O)O)cc1N=Nc1cc(S(=O)(=O)O)c2ccccc2c1O`, which outcome is on record?
Answer: Its outcome is “inactive”.

Question: With `CCCc1c(OCCCCc2nn[nH]n2)ccc(C(C)=O)c1O` as the compound, how does the AC50 read?
Answer: Its AC50 is 128 µM (active).

Question: For `O=[N+]([O-])c1ccccc1C(F)(F)F`, which outcome is on record?
Answer: Its outcome is “inactive”.

Question: With `O=C1NC(=O)C2CC=CCC12` (stereo not given) as the compound, how does the outcome read?
Answer: Its outcome is “inactive”.

Question: With `CC1(C)S[C@@H]2[C@H](NC(=O)[C@H](N)c3ccccc3)C(=O)N2[C@H]1C(=O)O` as the compound, how does the outcome read?
Answer: The outcome was “inactive”.

Question: Which outcome does the source give for `CC1=C(CC(=O)O)c2cc(F)ccc2/C1=C\c1ccc(S(C)=O)cc1` (stereo not given) here?
Answer: Its outcome is “inactive”.

Question: Which outcome does the source give for `Cc1ccnc(N)c1` here?
Answer: The outcome was “inactive”.

Question: For `c1ccc2c(c1)Oc1ccccc1S2`, which outcome is on record?
Answer: Its outcome is “inactive”.

Question: With `Brc1ccc(Oc2ccc(Br)cc2)cc1` as the compound, how does the outcome read?
Answer: The outcome was “inactive”.

Question: With `O=C(O)c1ccccc1C(=O)O` as the compound, how does the outcome read?
Answer: Its outcome is “inactive”.

Question: With `NC(=O)c1ccc([N+](=O)[O-])cc1Cl` as the compound, how does the outcome read?
Answer: Its outcome is “inactive”.

Question: Which outcome does the source give for `[O-][n+]1ccc(Cl)cc1` here?
Answer: Its outcome is “inactive”.

Question: For `CC(C)(C)NC(=O)[C@@H]1CN(Cc2cccnc2)CCN1C[C@@H](O)C[C@@H](Cc1ccccc1)C(=O)N[C@H]1c2ccccc2C[C@H]1O`, which outcome is on record?
Answer: Its outcome is “inactive”.

Question: With `CCCCCCC(O)CCCCCCCCCCC(=O)OC` (stereo not given) as the compound, how does the outcome read?
Answer: Its outcome is “inactive”.

Question: Which outcome does the source give for `CCCCCCCCCCCCCC` here?
Answer: The outcome was “inactive”.

Question: For `CCC(C)C1N=C(C)C(C)S1` (stereo not given), which outcome is on record?
Answer: The outcome was “inactive”.

Question: For `CC(C)CC(=O)CC(C)C`, which outcome is on record?
Answer: The outcome was “inactive”.

Question: With `COc1ccccc1OCC(O)CO` (stereo not given) as the compound, how does the outcome read?
Answer: Its outcome is “inactive”.

Question: With `CCOC(=O)CC(=O)OCC` as the compound, how does the outcome read?
Answer: The outcome was “inactive”.

Question: For `N#CCN(CC#N)CCN(CC#N)CC#N`, which outcome is on record?
Answer: Its outcome is “inactive”.

Question: Which outcome does the source give for `CC(C)CC(=O)CC(C)CC(C)C` (stereo not given) here?
Answer: Its outcome is “inactive”.

Question: Which outcome does the source give for `O=C(O)c1nc(Cl)c(Cl)c(Cl)c1Cl` here?
Answer: Its outcome is “inactive”.

Question: For `COC(=O)[C@]1(C)CCC[C@@]2(C)[C@H]1CC=C1C=C(C(C)C)CC[C@@H]12`, which AC50 is on record?
Answer: Its AC50 is 66.1 µM (active).

Question: For `COC(OC)C(C)c1ccccc1` (stereo not given), which outcome is on record?
Answer: Its outcome is “inactive”.

Question: With `O=C(c1ccccc1)c1ccccc1O` as the compound, how does the outcome read?
Answer: Its outcome is “inactive”.

Question: With `NC(=O)c1ccc(N)cc1` as the compound, how does the outcome read?
Answer: The outcome was “inactive”.

Question: With `CNC(=C[N+](=O)[O-])NCCSCc1csc(CN(C)C)n1` as the compound, how does the outcome read?
Answer: Its outcome is “inactive”.

Question: With `CN(C)c1ccc(C(c2ccccc2)c2ccc(N(C)C)cc2)cc1` as the compound, how does the outcome read?
Answer: Its outcome is “inactive”.

Question: For `CCCCCCCC#N`, which outcome is on record?
Answer: The outcome was “inactive”.

Question: With `CCOC(=O)c1ccccc1` as the compound, how does the outcome read?
Answer: Its outcome is “inactive”.

Question: For `Nc1nnc(-c2ccc([N+](=O)[O-])o2)o1`, which outcome is on record?
Answer: The outcome was “inactive”.

Question: With `COc1ccc2ccccc2c1` as the compound, how does the outcome read?
Answer: Its outcome is “inactive”.
